# Reference: PubChem BioAssay AID1159580 (chemical genetic matrix, 2015)
# In all, about 5,500 compounds went through this assay and about 2,000 (36%) were called active. Another 18% or so got no clear call; they are omitted. The list shows a part of the results. A number with no mark means an inactive call. No stated cut-off is given here; in the data, active means normalized growth mostly below about 0.91 (no sharp cut-off); inconclusive means no clear call, values can overlap the other calls; inactive means mostly above about 0.92.
# Assay: chemical genetic growth profiling, strain panel (AID 1159580);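 further: tested at 20 µM; growth read once vehicle control cultures reached saturation at 30 °C; 1 = growth at the plate median or of vehicle wells; lower values mean less growth of the strain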
# Conditions: growth OD
smiles,measurement,setting,value
O=C(O)c1cccnc1,normalized growth,"S. cerevisiae deletion strains, locus YJR075W, strain HOC1, active compounds read low",1.06
same,normalized growth,"S. cerevisiae deletion strains, locus YKL009W, strain mrt4, active compounds read low",0.982
same,normalized growth,"S. cerevisiae deletion strains, locus YKL068W, active compounds read low",0.991
same,normalized growth,"S. cerevisiae deletion strains, locus YKL085W, strain MDH1 (second series), active compounds read low",1.01
same,normalized growth,"S. cerevisiae deletion strains, locus YKL085W, strain MDH1, active compounds read low",1.01
same,normalized growth,"S. cerevisiae deletion strains, locus YKL160W, strain elf1, active compounds read low",1.01
same,normalized growth,"S. cerevisiae deletion strains, locus YKL190W, strain CNB1, active compounds read low",0.997
same,normalized growth,"S. cerevisiae deletion strains, locus YKR001C, strain vps1, active compounds read low",0.986
same,normalized growth,"S. cerevisiae deletion strains, locus YKR026C, strain gcn3, active compounds read low",0.988
same,normalized growth,"S. cerevisiae deletion strains, locus YKR091W, strain srl3, active compounds read low",0.996
same,normalized growth,"S. cerevisiae deletion strains, locus YLL001W, strain dnm1, active compounds read low",0.999
same,normalized growth,"S. cerevisiae deletion strains, locus YLL026W, active compounds read low",1
same,normalized growth,"S. cerevisiae deletion strains, locus YLL041C, strain sdh2, active compounds read low",0.992
same,normalized growth,"S. cerevisiae deletion strains, locus YLR027C, strain aat2, active compounds read low",1
same,normalized growth,"S. cerevisiae deletion strains, locus YLR039C, strain RIC1, active compounds read low",0.982
same,normalized growth,"S. cerevisiae deletion strains, locus YLR058C, strain SHM2, active compounds read low",0.981
same,normalized growth,"S. cerevisiae deletion strains, locus YLR102C, strain apc9, active compounds read low",0.997
same,normalized growth,"S. cerevisiae deletion strains, locus YLR113W, strain HOG1, active compounds read low",0.995
same,normalized growth,"S. cerevisiae deletion strains, locus YLR221C, strain rsa3, active compounds read low",1.02
same,normalized growth,"S. cerevisiae deletion strains, locus YLR258W, strain gsy2, active compounds read low",1.01
same,normalized growth,"S. cerevisiae deletion strains, locus YLR262C, strain YPT6 (second series), active compounds read low",1.01
same,normalized growth,"S. cerevisiae deletion strains, locus YLR262C, strain YPT6, active compounds read low",0.941
same,normalized growth,"S. cerevisiae deletion strains, locus YLR268W, strain sec22, active compounds read low",1.13 [resistant] (active)
same,normalized growth,"S. cerevisiae deletion strains, locus YLR320W, strain mms22, active compounds read low",1.02
same,normalized growth,"S. cerevisiae deletion strains, locus YLR330W, strain CHS5, active compounds read low",0.999
same,normalized growth,"S. cerevisiae deletion strains, locus YLR342W, strain FKS1 (second series), active compounds read low",0.999
same,normalized growth,"S. cerevisiae deletion strains, locus YLR342W, strain FKS1, active compounds read low",0.992
same,normalized growth,"S. cerevisiae deletion strains, locus YLR357W, strain rsc2, active compounds read low",0.991
same,normalized growth,"S. cerevisiae deletion strains, locus YLR370C, strain arc18, active compounds read low",1
same,normalized growth,"S. cerevisiae deletion strains, locus YLR371W, strain rom2, active compounds read low",0.985
same,normalized growth,"S. cerevisiae deletion strains, locus YLR384C, strain iki3, active compounds read low",1.01
same,normalized growth,"S. cerevisiae deletion strains, locus YLR418C, strain cdc73, active compounds read low",1.04
same,normalized growth,"S. cerevisiae deletion strains, locus YML016C, strain PPZ1, active compounds read low",1.01
same,normalized growth,"S. cerevisiae deletion strains, locus YML032C, strain rad52, active compounds read low",1.05
same,normalized growth,"S. cerevisiae deletion strains, locus YML120C, strain ndi1, active compounds read low",0.993
same,normalized growth,"S. cerevisiae deletion strains, locus YML124C, strain tub3, active compounds read low",0.995
same,normalized growth,"S. cerevisiae deletion strains, locus YMR058W, strain fet3, active compounds read low",0.996
same,normalized growth,"S. cerevisiae deletion strains, locus YMR078C, strain ctf18, active compounds read low",0.991
same,normalized growth,"S. cerevisiae deletion strains, locus YMR125W, strain sto1, active compounds read low",0.979
same,normalized growth,"S. cerevisiae deletion strains, locus YMR129W, active compounds read low",0.97
same,normalized growth,"S. cerevisiae deletion strains, locus YMR205C, strain PFK2, active compounds read low",1.04
same,normalized growth,"S. cerevisiae deletion strains, locus YMR223W, strain ubp8, active compounds read low",1
same,normalized growth,"S. cerevisiae deletion strains, locus YMR231W, strain pep5, active compounds read low",1
same,normalized growth,"S. cerevisiae deletion strains, locus YMR263W, strain SAP30, active compounds read low",1.01
same,normalized growth,"S. cerevisiae deletion strains, locus YMR307W, strain GAS1, active compounds read low",0.938
same,normalized growth,"S. cerevisiae deletion strains, locus YNL067W, strain RPL9B, active compounds read low",1.03
same,normalized growth,"S. cerevisiae deletion strains, locus YNL071W, strain lat1, active compounds read low",0.975
same,normalized growth,"S. cerevisiae deletion strains, locus YNL128W, strain TEP1, active compounds read low",0.971
same,normalized growth,"S. cerevisiae deletion strains, locus YNL153C, strain GIM3, active compounds read low",1.03
same,normalized growth,"S. cerevisiae deletion strains, locus YNL183C, strain NPR1, active compounds read low",0.961
same,normalized growth,"S. cerevisiae deletion strains, locus YNL209W, strain ssb2, active compounds read low",0.99
same,normalized growth,"S. cerevisiae deletion strains, locus YNL233W, strain BNI4, active compounds read low",1.05
same,normalized growth,"S. cerevisiae deletion strains, locus YNL248C, strain rpa49, active compounds read low",1.01
same,normalized growth,"S. cerevisiae deletion strains, locus YNL250W, strain rad50, active compounds read low",0.991
same,normalized growth,"S. cerevisiae deletion strains, locus YNL271C, strain bni1, active compounds read low",0.992
same,normalized growth,"S. cerevisiae deletion strains, locus YNL298W, strain CLA4, active compounds read low",0.977
same,normalized growth,"S. cerevisiae deletion strains, locus YNL307C, strain MCK1, active compounds read low",1.02
same,normalized growth,"S. cerevisiae deletion strains, locus YNL322C, strain KRE1 (second series), active compounds read low",0.997
same,normalized growth,"S. cerevisiae deletion strains, locus YNL322C, strain KRE1, active compounds read low",0.996
same,normalized growth,"S. cerevisiae deletion strains, locus YNR049C, strain mso1, active compounds read low",0.994
same,normalized growth,"S. cerevisiae deletion strains, locus YNR052C, strain pop2, active compounds read low",1
same,normalized growth,"S. cerevisiae deletion strains, locus YOL006C, strain TOP1, active compounds read low",1.03
same,normalized growth,"S. cerevisiae deletion strains, locus YOL012C, strain htz1",1.06
same,normalized growth,"S. cerevisiae deletion strains, locus YOL147C, strain pex11, active compounds read low",1
same,normalized growth,"S. cerevisiae deletion strains, locus YOR001W, strain rrp6, active compounds read low",0.977
same,normalized growth,"S. cerevisiae deletion strains, locus YOR061W, strain CKA2, active compounds read low",0.97
same,normalized growth,"S. cerevisiae deletion strains, locus YOR069W, strain VPS5, active compounds read low",0.996
same,normalized growth,"S. cerevisiae deletion strains, locus YOR070C, strain gyp1, active compounds read low",1
same,normalized growth,"S. cerevisiae deletion strains, locus YOR080W, strain dia2, active compounds read low",0.993
same,normalized growth,"S. cerevisiae deletion strains, locus YOR083W, strain WHI5, active compounds read low",1.03
same,normalized growth,"S. cerevisiae deletion strains, locus YOR106W, strain vam3, active compounds read low",1.05
same,normalized growth,"S. cerevisiae deletion strains, locus YOR136W, strain idh2, active compounds read low",1
same,normalized growth,"S. cerevisiae deletion strains, locus YOR144C, strain elg1, active compounds read low",0.995
same,normalized growth,"S. cerevisiae deletion strains, locus YOR184W, strain ser1, active compounds read low",1.03
same,normalized growth,"S. cerevisiae deletion strains, locus YOR231W, strain MKK1, active compounds read low",1.01
same,normalized growth,"S. cerevisiae deletion strains, locus YOR265W, strain rbl2, active compounds read low",1
same,normalized growth,"S. cerevisiae deletion strains, locus YOR270C, strain vph1, active compounds read low",0.978
same,normalized growth,"S. cerevisiae deletion strains, locus YOR290C, strain snf2, active compounds read low",0.996
same,normalized growth,"S. cerevisiae deletion strains, locus YOR316C, strain cot1, active compounds read low",0.998
same,normalized growth,"S. cerevisiae deletion strains, locus YPL051W, strain arl3, active compounds read low",1.05
same,normalized growth,"S. cerevisiae deletion strains, locus YPL055C, strain LGE1, active compounds read low",1.01
same,normalized growth,"S. cerevisiae deletion strains, locus YPL078C, strain atp4, active compounds read low",0.999
same,normalized growth,"S. cerevisiae deletion strains, locus YPL106C, strain sse1, active compounds read low",1.03
same,normalized growth,"S. cerevisiae deletion strains, locus YPL240C, strain hsp82, active compounds read low",1.01
same,normalized growth,"S. cerevisiae deletion strains, locus YPL241C, strain CIN2, active compounds read low",0.992
same,normalized growth,"S. cerevisiae deletion strains, locus YPL256C, strain CLN2, active compounds read low",1.01
same,normalized growth,"S. cerevisiae deletion strains, locus YPR119W, strain clb2, active compounds read low",0.998
same,normalized growth,"S. cerevisiae deletion strains, locus YPR141C, strain kar3, active compounds read low",0.991
same,normalized growth,"S. cerevisiae deletion strains, locus YPR163C, strain tif3, active compounds read low",0.995
same,normalized growth,"S. cerevisiae deletion strains, locus YPR167C, strain met16, active compounds read low",1
same,normalized growth,"S. cerevisiae deletion strains, strain wtn01, active compounds read low",1.04
same,normalized growth,"S. cerevisiae strains, strain wild type, active compounds read low",0.995
